In PubChem BioAssay (EPA / NIEHS):
Calls of active or inactive are those of the source. The calls were made as follows: active = hit-call score of the fitted dose curve at least 0.9, where 1 is the maximum; inactive = score below 0.9.

Experiments:
[1] = APR_HepG2_StressKinase_1hr: Apredica 1-hour HepG2 Assay for Stress Kinase (AID 2282906); conditions: HepG2 stress kinase (phospho-c-Jun) imaging, actives raise or lower the signal
Procedure, shortened: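 High-content imaging of phospho-c-Jun immunostaining (with Hoechst nuclear identification) after a 1 h exposure of HepG2 cells to 10 concentrations from 0.39 to 200 uM, final DMSO 0.5%. Fitted bidirectionally against DMSO.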

[2] = APR_HepG2_NuclearSize_24hr: Apredica 24-hour HepG2 Assay for Nuclear Size (AID 2282907); conditions: high-content imaging, actives raise or lower the signal
Procedure, shortened: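 Read-out: nuclear diameter from Hoechst 33342 (2 ug/mL) imaging of fixed HepG2 cells, 20x, six fields/well. Compounds ran at 0.39–200 uM for 24 hr, 0.5% DMSO final. Gain or loss was fitted bidirectionally relative to the DMSO baseline.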

[3] = APR_HepG2_CellLoss_24hr: Apredica 24-hour HepG2 Assay for Cell Loss (AID 2282908); conditions: high-content imaging
Procedure, shortened: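 Read-out: Hoechst 33342-stained nuclei counted by automated fluorescence imaging after formaldehyde fixation and Triton permeabilization. Ten concentrations, 0.39 to 200 uM, duplicate wells, 0.5% DMSO final. Gain or loss of signal fitted relative to DMSO baseline.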

[4] = APR_HepG2_MicrotubuleCSK_24hr: Apredica 24-hour HepG2 Assay for Microtubule CSK Stabilty (AID 2282909); conditions: HepG2 microtubule cytoskeleton imaging, actives raise or lower the signal
Procedure, shortened: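 Read-out: alpha-tubulin immunofluorescence intensity by automated high-content imaging of fixed HepG2 cells after 24 h compound treatment. Ten concentrations, 0.39 to 200 uM, in duplicate; DMSO 0.5% v/v. Taxol positive control; DMSO-normalized bidirectional curve fitting.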

[5] = APR_HepG2_MitoticArrest_24hr: Apredica 24-hour HepG2 Assay for Mitotic Arrest (AID 2282910); conditions: high-content imaging, actives raise or lower the signal
Procedure, shortened: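 Treatment lasted 24 hr in the human HepG2 line at 0.39–200 uM, solvent held at 0.5% DMSO. Fixed cells were stained with Hoechst 33342 and anti-phospho-histone H3, imaged at 20x, and analysed by gain- or loss-of-signal fitting against DMSO.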

[6] = APR_HepG2_MitoMembPot_24hr: Apredica 24-hour HepG2 Assay for Mitochondrial Membrane Potential (AID 2282911); conditions: imaging, actives raise or lower the signal
Procedure, shortened: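 Cells are dosed for 24 hr across 0.39 to 200 uM with solvent held at 0.5% DMSO. They are then stained with 250 nM MitoTracker Red CMXRos for 30 min, fixed in 3.7% formaldehyde and imaged.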

[7] = APR_HepG2_MitoMass_24hr: Apredica 24-hour HepG2 Assay for Mitochondrial Mass (AID 2282912); conditions: high-content imaging, actives raise or lower the signal
Procedure, shortened: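 HepG2, 24 hr dosing, 10 concentrations 0.39–200 uM in duplicate, DMSO 0.5% final. MitoTracker Red CMXRos 250 nM, 30 min pre-fix; 3.7% formaldehyde fix. Imaging-based fluorescence intensity; gain/loss fit vs DMSO baseline.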

[8] = APR_HepG2_p53Act_24hr: Apredica 24-hour HepG2 Assay for p53 Activation (AID 2282913); conditions: high-content imaging, actives raise or lower the signal;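 also: p53 protein immunofluorescence averaged per cell in HepG2 with Hoechst nuclei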
Procedure, shortened: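 Human HepG2 liver cells; 24 hr cpd treatment, 0.39–200 uM, 0.5% DMSO final. Fixed in 3.7% formaldehyde, permeabilized with 0.5% Triton X-100, stained with anti-p53/Cy5 plus Hoechst 33342. Six images per well at 20x; gain or loss vs DMSO.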

[9] = APR_HepG2_P-H2AX_72hr: Apredica 72-hour HepG2 Assay for H2AX Phosphorylation (AID 2282916); conditions: imaging, actives raise or lower the signal;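 also: phospho-histone H2A.x immunostain intensity per cell marking DNA damage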
Procedure, shortened: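 Readout: phospho-H2A.x immunofluorescence (FITC secondary) plus Hoechst nuclear stain, high-content imaging at 20x, six fields/well. HepG2, 72 hr compound exposure, 0.39–200 uM, final DMSO 0.5% v/v. Gain or loss fitted relative to DMSO baseline.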

[10] = APR_HepG2_MitoMembPot_72hr: Apredica 72-hour HepG2 Assay for Mitochondrial Membrane Potential (AID 2282917); conditions: imaging, actives raise or lower the signal
Procedure, shortened: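 HepG2 cells exposed 72 h to compounds at 0.39–200 uM (0.5% v/v DMSO, duplicates); MitoTracker Red CMXRos 250 nM loaded 30 min before 3.7% formaldehyde fixation, imaged by HCS fluorescence. Bidirectional fit versus DMSO.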

[11] = APR_HepG2_MitoticArrest_72hr: Apredica 72-hour HepG2 Assay for Mitotic Arrest (AID 2282918); conditions: high-content imaging, actives raise or lower the signal
Procedure, shortened: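 Read-out is phospho-histone H3 immunofluorescence with Hoechst nuclear segmentation, imaged at 20x. Human HepG2 liver cells received ten concentrations (0.39–200 uM, final DMSO 0.5% v/v) for 72 hr before fixation. Gain or loss of signal was fitted relative to DMSO.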

[12] = APR_HepG2_MicrotubuleCSK_72hr: Apredica 72-hour HepG2 Assay for Microtubule CSK Stabilty (AID 2282919); conditions: HepG2 microtubule cytoskeleton, high-content imaging, actives raise or lower the signal
Procedure, shortened: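 Ten-point dosing (0.39–200 uM, 0.5% DMSO) of HepG2 for 72 hr, with taxol as the cytoskeletal positive control. The cells were formaldehyde-fixed and then stained with alpha-tubulin/Cy5 and Hoechst. Imaging at 20x used a −2 um Z offset for tubulin.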

[13] = APR_HepG2_P-H2AX_24hr: Apredica 24-hour HepG2 Assay for H2AX Phosphorylation (AID 2282920); conditions: high-content imaging, actives raise or lower the signal
Procedure, shortened: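 HepG2, 24 hr, cpd 0.39–200 uM (10 conc, duplicate), DMSO 0.5% v/v final. Fix 3.7% formaldehyde, Triton X-100 permeabilize, anti-phospho-H2A.x 1:200 + Hoechst 2 ug/mL. Imaged, bidirectional fit vs DMSO.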

[14] = APR_HepG2_StressKinase_24hr: Apredica 24-hour HepG2 Assay for Stress Kinase (AID 2282922); conditions: HepG2 stress kinase (phospho-c-Jun) imaging, actives raise or lower the signal
Procedure, shortened: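 After 24 hr compound treatment (up to 200 uM, final DMSO 0.5% v/v), HepG2 cells are fixed and multiplex-labeled; phospho-c-Jun intensity is captured by high-content fluorescence imaging and analyzed relative to DMSO.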

[15] = APR_HepG2_MitoMass_72hr: Apredica 72-hour HepG2 Assay for Mitochondrial Mass (AID 2282924); conditions: high-content imaging, actives raise or lower the signal;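 also: MitoTracker Red CMXRos stain intensity per cell imaged as mitochondrial mass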
Procedure, shortened: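 Steps: treat HepG2 72 hr (0.39–200 uM, duplicate wells); load MitoTracker Red CMXRos, 250 nM, 30 min; fix with 3.7% formaldehyde, permeabilise with 0.5% Triton X-100; capture images, nuclei via Hoechst 33342; fit bidirectionally against DMSO.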

[16] = APR_HepG2_StressKinase_72hr: Apredica 72-hour HepG2 Assay for Stress Kinase (AID 2282921); conditions: HepG2 stress kinase (phospho-c-Jun) imaging, actives raise or lower the signal
Procedure, shortened: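 Phospho-c-Jun immunofluorescence measured by high-content imaging at 20x, six fields per well; bidirectional curve fitting against DMSO as baseline. Dosing: 0.39–200 uM, 72 h, 0.5% DMSO final.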

[17] = APR_HepG2_CellCycleArrest_72hr: Apredica 72-hour HepG2 Assay for Cell Cycle Arrest (AID 2282914); conditions: high-content imaging, actives raise or lower the signal
Procedure, shortened: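 Read-out is Hoechst-stained nuclear DNA content measured by automated fluorescence imaging (20x, six images per well), fitted in both directions relative to DMSO. Human HepG2 liver cells received 0.39–200 uM compound for 72 hr at 0.5% v/v DMSO.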

[18] = APR_HepG2_p53Act_72hr: Apredica 72-hour HepG2 Assay for p53 Activation (AID 2282923); conditions: high-content imaging, actives raise or lower the signal;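 also: average cellular p53 protein immunofluorescence intensity in HepG2 cells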
Procedure, shortened: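 Readout: p53 immunofluorescence quantified by automated high-content imaging at 20x, six fields per well, nuclei located via Hoechst. Dosing ran 72 hr over ten concentrations from 0.39 to 200 uM; bidirectional curve fitting against DMSO baseline.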

[19] = APR_HepG2_CellLoss_72hr: Apredica 72-hour HepG2 Assay for Cell Loss (AID 2282915); conditions: high-content imaging
Procedure, shortened: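 HepG2 cells were exposed for 72 hr to compounds at 0.39–200 uM (ten concentrations, duplicate) in 0.5% v/v final DMSO. Nuclei were stained with Hoechst 33342 after 3.7% formaldehyde fixation, imaged at 20x, and counted; fits bidirectional versus DMSO.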

CON(C)C(=O)Nc1ccc(Cl)c(Cl)c1
outcome [1]: inactive | outcome [2]: inactive | outcome [3]: inactive | outcome [4]: inactive | outcome [5]: inactive | AC50 [6]: 28.9 µM (active) | outcome [7]: inactive | outcome [8]: inactive | outcome [9]: inactive | AC50 [10]: 23.1 µM (active) | outcome [11]: inactive | outcome [12]: inactive | outcome [13]: inactive | outcome [14]: inactive | AC50 [15]: 67 µM (active)

CC(C)C1(C)N=C(c2nc3ccccc3cc2C(=O)O)NC1=O (stereo not given)
outcome [1]: inactive | outcome [2]: inactive | outcome [3]: inactive | outcome [4]: inactive | outcome [5]: inactive | outcome [6]: inactive | outcome [7]: inactive | outcome [8]: inactive | outcome [9]: inactive | outcome [10]: inactive | outcome [11]: inactive | outcome [12]: inactive | outcome [13]: inactive | outcome [16]: inactive | outcome [14]: inactive | outcome [15]: inactive

CCOC(=O)CC(SP(=S)(OC)OC)C(=O)OCC (stereo not given)
outcome [1]: inactive | outcome [2]: inactive | outcome [3]: inactive | outcome [4]: inactive | outcome [5]: inactive | outcome [6]: inactive | outcome [7]: inactive | outcome [8]: inactive | outcome [17]: inactive | outcome [9]: inactive | outcome [10]: inactive | outcome [11]: inactive | outcome [12]: inactive | outcome [13]: inactive | outcome [14]: inactive | outcome [15]: inactive

CC1=C(C(=O)Nc2ccccc2)SCCO1
outcome [1]: inactive | outcome [2]: inactive | outcome [3]: inactive | outcome [4]: inactive | outcome [5]: inactive | outcome [6]: inactive | outcome [7]: inactive | outcome [8]: inactive | outcome [9]: inactive | outcome [10]: inactive | outcome [11]: inactive | outcome [12]: inactive | outcome [13]: inactive | outcome [14]: inactive | outcome [15]: inactive

N#Cc1cc(Br)c(O)c(Br)c1
outcome [1]: inactive | outcome [2]: inactive | outcome [3]: inactive | outcome [4]: inactive | outcome [5]: inactive | AC50 [6]: 89.4 µM (active) | outcome [7]: inactive | outcome [8]: inactive | outcome [9]: inactive | outcome [10]: inactive | outcome [11]: inactive | outcome [12]: inactive | outcome [13]: inactive | outcome [14]: inactive | outcome [18]: inactive | outcome [15]: inactive

CCCCOC(=O)c1ccccc1C(=O)OCCCC
outcome [1]: inactive | outcome [2]: inactive | outcome [3]: inactive | outcome [4]: inactive | outcome [5]: inactive | outcome [6]: inactive | outcome [7]: inactive | outcome [8]: inactive | outcome [19]: inactive | outcome [9]: inactive | outcome [10]: inactive | outcome [11]: inactive | outcome [12]: inactive | outcome [13]: inactive | outcome [14]: inactive | outcome [15]: inactive

COc1nc(C)nc(NC(=O)NS(=O)(=O)c2ccccc2Cl)n1
outcome [1]: inactive | outcome [2]: inactive | outcome [3]: inactive | outcome [4]: inactive | outcome [5]: inactive | outcome [6]: inactive | outcome [7]: inactive | outcome [8]: inactive | outcome [9]: inactive | outcome [10]: inactive | outcome [11]: inactive | outcome [12]: inactive | outcome [13]: inactive | outcome [16]: inactive | outcome [14]: inactive | outcome [15]: inactive

COP(N)(=O)SC (stereo not given)
outcome [1]: inactive | outcome [2]: inactive | outcome [3]: inactive | outcome [4]: inactive | outcome [5]: inactive | outcome [6]: inactive | outcome [7]: inactive | outcome [8]: inactive | outcome [9]: inactive | outcome [10]: inactive | outcome [11]: inactive | outcome [12]: inactive | outcome [13]: inactive | outcome [14]: inactive | outcome [15]: inactive
